Measured values taken from PubChem BioAssay.

molecular target: Dihydroorotate dehydrogenase (quinone), mitochondrial (Plasmodium falciparum (isolate 3D7)) (UniProt Q08210); assay: PfDHODH enzyme inhibitors, primary screen, biochemical, C-terminal His tag, absorbance 600 nm (AID 1175); conditions: DCIP absorbance 600 nm, higher = more signal, called active from +8 up or from −8 down;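 further: recombinant parasite enzyme with a five histidine tag at its C terminus; test concentration not given here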
Sequence (Q08210 whole entry, looked up): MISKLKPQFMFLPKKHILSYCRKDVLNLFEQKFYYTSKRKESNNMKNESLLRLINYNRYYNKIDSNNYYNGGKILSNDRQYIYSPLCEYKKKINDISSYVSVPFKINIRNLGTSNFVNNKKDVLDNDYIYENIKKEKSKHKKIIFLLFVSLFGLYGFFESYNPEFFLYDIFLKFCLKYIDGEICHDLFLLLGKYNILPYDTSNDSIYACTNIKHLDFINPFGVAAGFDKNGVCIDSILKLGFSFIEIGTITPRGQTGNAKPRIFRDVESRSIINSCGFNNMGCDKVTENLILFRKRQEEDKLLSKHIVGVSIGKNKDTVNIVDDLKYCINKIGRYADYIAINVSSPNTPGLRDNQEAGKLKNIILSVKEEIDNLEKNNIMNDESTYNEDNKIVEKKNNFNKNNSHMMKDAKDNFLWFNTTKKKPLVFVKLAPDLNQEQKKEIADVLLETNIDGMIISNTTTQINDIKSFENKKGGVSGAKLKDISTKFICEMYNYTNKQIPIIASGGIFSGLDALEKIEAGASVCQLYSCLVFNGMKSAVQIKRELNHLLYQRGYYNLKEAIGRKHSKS

Composite z-score, inactive:
[N-]=[N+]=Nc1ccccc1[C@H]1OC(c2ccc(OCCCO)cc2)=N[C@@]1(Cc1ccccc1)C(=O)N1CCOCC1 0.396, CN1C(=O)C2C=CC(C(O)c3ccccc3)N(N3CCCCC3)C2C1=O (stereo not given) 0.0669, C=CCC(OC(C)=O)[C@@H]1[C@@H](N(Cc2ccc(-c3ccccc3)cc2)C(=O)Cc2ccc(F)cc2)c2cc(OCCCO)ccc2N1C(=O)c1ccc2ccccc2c1 (stereo not given in full) 0.683, COc1cc(CO)cc(I)c1O[C@H]1C=C(C(=O)NCCO)C[C@@H](N(C(=O)c2cc3ccccc3oc2=O)C2CCCCCC2)[C@@H]1O -0.346, CCCNC(=O)[C@@]1(Sc2ccc(C)cc2)CC(=O)N(Cc2ccccc2C(F)(F)F)[C@@H]1c1ccc(CO)cc1I -0.469, NC(=O)[C@@H]1[C@H]2C(=O)O[C@H](c3ccccc3)[C@H](c3ccccc3)N2[C@H](c2ccc(OCCO)cc2)[C@@]12C(=O)Nc1ccc(C#CC3=CCCCC3)cc12 0.207, COCCCNC(=O)[C@@]1(Cc2ccccc2)N=C(c2ccc(OCCCO)cc2)O[C@H]1c1ccccc1CN=[N+]=[N-] -0.453, Cc1ccc(C2C3C(=O)CC4C(=O)N(c5ccccc5)C(=O)C4C3CN2S(=O)(=O)c2ccc(C)cc2)cc1 (stereo not given) -0.274, O=C(NC1CC1)[C@@H]1c2ccccc2C(=O)N(Cc2cc(F)cc(C(F)(F)F)c2)[C@H]1c1ccc(CO)cc1 -0.323, COc1cc2c(cc1O)C(c1cccs1)N(Cc1cccc(OC(F)(F)F)c1)CC2 (stereo not given) -4.69, CCOC(=O)C1=CC[C@@H](c2ccccc2)N(S(=O)(=O)c2ccc(C)cc2)[C@H]1c1ccc(CC)cc1 0.207, CN1CCC(CCCO)=CC1c1cccs1 (stereo not given) -0.404, CCCCCN1CC=CC23O[C@@H]4C=CCOC(=O)[C@@H]4[C@H]2C(=O)N(C(C)CO)[C@@H]3C1=O (stereo not given in full) -0.478, Cc1ccc(S[C@]2(C(=O)NCC(C)C)CC(=O)N(Cc3cc(C(F)(F)F)cc(C(F)(F)F)c3)[C@@H]2c2ccc(CO)cc2)cc1 -0.099, CC1CC/C=C\[C@H]2OC34C=CCN(Cn5nnc6ccccc65)C(=O)[C@H]3N(CCCCCO)C(=O)[C@@H]4C2C(=O)O1 (stereo not given in full) 0.374, COc1ccc([Si](C)(C)[C@@H]2[C@@H](CCO)O[C@]3(C(=O)N(Cc4cccc(N5CCOC5=O)c4)c4ccccc43)[C@H]2C)cc1 -0.346, CCCCN1CC=CC23O[C@@H]4C=CCCOC(=O)C4[C@H]2C(=O)N(CCCCCO)[C@@H]3C1=O (stereo not given in full) 0.0416, COc1ccc(CCNC(=O)[C@@]2(C)c3ccccc3C(=O)N(c3ccc(C)cn3)[C@H]2c2ccc(CO)cc2)cc1 -0.907, COC(=O)[C@@]1(Cc2ccc(OC)cc2)[C@H]2c3cc(C(=O)N4CCCC4)n(Cc4nc5ccccc5[nH]4)c3C[C@H]2CN1C(=O)c1ccccc1 0.98, [N-]=[N+]=NCc1ccccc1[C@@H]1OC(c2ccc(OCCCO)cc2)=N[C@]1(CCS(=O)(=O)c1ccccc1)C(=O)N1CCOCC1 -4.67, CCOC(=O)C1=CC[C@H]2C(=O)N(c3ccccc3)C(=O)[C@@H]12 0.494, COC(=O)[C@@]1(Cc2ccc(F)cc2)[C@H]2c3cc(C(=O)N(C)C)n(Cc4ccc(C)o4)c3C[C@H]2CN1C(=O)c1ccccc1 -0.631, OCCCC1=CC(C2CC2)N(Cc2cccc(OC(F)(F)F)c2)CC1 (stereo not given) -3.08, CCOc1cc(C(O)C2C=CC3C(=O)N(c4ccccc4)C(=O)C3N2Nc2ccc(C(C)C)cc2)ccc1O (stereo not given) 1.15, CO[C@H]1O[C@H](CO)[C@@H](OC(=O)Nc2ccccc2)[C@@H]2OC(=O)[C@@H](Cc3ccc4ccccc4c3)C/C=C/C[C@H](Cc3ccc4ccccc4c3)C(=O)O[C@@H]12 -2.21, CCOC(=O)C[C@H]1[C@H](OC(=O)c2ccc(C(=O)c3ccccc3)cc2)[C@@H](NC(=O)Cc2ccc(OC)cc2)c2cc(OCCCO)ccc2N1C(=O)c1ccc2ccccc2n1 0.764, C=CC[C@]1(C(=O)N2CCOCC2)N=C(c2ccc(OCCCO)cc2)O[C@H]1c1ccccc1N=[N+]=[N-] 0.846, NC(=O)[C@@H]1[C@H]2C(=O)O[C@H](c3ccccc3)[C@H](c3ccccc3)N2[C@H](c2ccc(O)cc2)[C@@]12C(=O)Nc1ccc(C#CC3=CCCCC3)cc12 1.68, COCCCNC(=O)[C@]1(Cc2ccccc2)N=C(c2ccc(OCCCO)cc2)O[C@@H]1c1ccccc1CN=[N+]=[N-] -0.925, CC(C)(C)OC(=O)CC[C@]1(C(N)=O)N=C(c2ccc(OCCCO)cc2)O[C@H]1c1ccccc1 -0.0959, O=C1C2C=CC(C(O)C=Cc3ccc([N+](=O)[O-])cc3)N(Nc3ccccc3F)C2C(=O)N1c1ccccc1 (stereo not given) 1.06, C=C(CCCC)/C(=C/C[C@@H](OC(C)=O)c1ccccc1OCCO)c1cc(C(=O)OC)ccc1OC -0.04, O=C1C2C=CC(C(O)c3ccc(F)cc3)N(Nc3ccc([N+](=O)[O-])cc3)C2C(=O)N1c1ccccc1 (stereo not given) -0.0421, CC(=O)NCCCC[C@@H]1NC(=O)[C@H]2C[C@@H](C(=O)O)[C@@H](c3ccc(O)cc3)N2C1=O -0.24, COc1ccc([Si](C)(C)[C@H]2[C@H](CCn3cc([C@H](O)c4ccccc4)nn3)O[C@@]3(C(=O)N(C)c4ccccc43)[C@@H]2C)cc1 -0.778
